A selection: hits, their analogues and other compounds. The true share with any hit is near 6.5%.
DPM-DC inhibit = blocks S. pneumoniae diphosphomevalonate decarboxylase | purified DPM-DC, PK/LDH coupled NADH fluorescence | calls only at 10 µM | actives 0.49% (n = 65,000);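 active = the 320 compounds with the highest percent inhibition in the single-dose primary screen, excluding strongly autofluorescent ones, cut at about 32% in these data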;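 note: kinetic rate of NADH fluorescence loss reporting ADP formed by the decarboxylase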
NADH enzymes = blocks coupling enzymes of NAD/NADH assays | AID 774 | actives 0.02% (n = 65,000) | IC50, µM (doses to about 10 µM) | coupled PK/LDH NADH assays, four targets;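 active = single-dose screening hits from any of four coupled enzyme assays that gave an IC50 when retested across doses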;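 note: the DPM-DC format reads NADH fluorescence rather than 340 nm absorbance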
Spn PMK inh = blocks S. pneumoniae phosphomevalonate kinase; purified PMK, PK/LDH-coupled NADH absorbance 340 nm; AID 539; inhibition, % at 10 µM; actives 0.49% (n = 65,000);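 active = top-ranked compounds by inhibition in the single 10 µM screen, taking a fixed number of the strongest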
A340 absorber = absorbance at 340 nm. compound absorbance at 340 nm, fold over control. fold change at 10 µM. 65,000 tested, under 10 active;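 active = at 10 µM dose, initial 340 nm absorbance at least 2 fold that of control wells; inactive = change under 2 fold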;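 note: initial absorbance extrapolated from kinetic A340 decline of NADH oxidation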
Autofluor 339 = intrinsic fluorescence of library compounds, ex339/em460 – biochemical, MLSMR library, data from DPM-DC assay, artefact control, profiling panel | compound autofluorescence, ex339/em460 nm, NADH buffer; active compounds read high; 1 = no-compound wells, NADH background | fluorescence fold increase at 10 µM | actives 5.5% (n = 65,000) | AID 709;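 active = at 10 µM, mean starting fluorescence two-fold or more over control wells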;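 note: signal is the first read of a kinetic run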
Spn MK inh = S. pneumoniae mevalonate kinase inhibition; purified MK, PK/LDH-coupled NADH absorbance 340 nm; inhibition, % at 10 µM; actives 0.48% (n = 65,000); AID 555;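 active = ranked among the strongest by inhibition in the single 10 µM screen, a fixed top-ranked set picked for dose follow-up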
Large screens that a line does not name were inactive; [ ] = dose if it differs, or a comment.

CCCS(=O)(=O)N1CCC(C(=O)NC2CCCC(C)C2C)CC1 (stereo not drawn)	none
C/C(=N\O)c1ccc2c3ccccc3n(C)c2c1	Autofluor 339 2.7
Cc1nc2ccc3nc(NC(=O)c4ccc5c(c4)OCCO5)sc3c2s1	Autofluor 339 3.47
COc1ccc(CN2CCCCC2c2cccnc2)c(OC)c1C (stereo not drawn)	none
COc1cccc(NC(=O)CCN2CCC(C(N)=O)CC2)c1	none
Cc1cc2n(n1)C(c1sccc1C)Nc1ccccc1-2 (stereo not drawn)	none
O=c1c2c3nc4ccccc4nc3n(Cc3ccccc3)c2ncn1Cc1ccco1	Autofluor 339 3.3
c1ccc2[nH]c(-c3cscn3)nc2c1	none
Nc1nnc(-c2ccco2)s1	none
c1coc(CNc2ncnc3nc[nH]c23)c1	none
C=CCn1c(NC(=O)c2ccco2)c(S(=O)(=O)c2ccccc2)c2nc3ccccc3nc21	Autofluor 339 3.81 (not shown: DPM-DC inhibit)
CCOC(=O)C1CCN(C(c2cccnc2)c2c(NC(=O)c3ccco3)sc(C)c2C)CC1 (stereo not drawn)	none
Nc1ncnc2oc(-c3ccco3)c(-c3ccco3)c12	Autofluor 339 2.4 (not shown: DPM-DC inhibit)
CCOC(=O)c1c(C)n(C)c2ccc(O)c(CN3CCN(C)CC3)c12	none
CCC1(C)Cc2c(sc3c2c(=O)n(C)c2nnc(SCc4ccc5c(c4)OCO5)n32)CO1 (stereo not drawn)	none
CN(C(=O)COC(=O)CNS(=O)(=O)/C=C/c1ccccc1)C1CCS(=O)(=O)C1 (stereo not drawn)	none
CCOC(=O)N1CCC(NC(=O)c2cnn3cccnc23)CC1	Autofluor 339 2.1
Cc1cc(Nc2ccc(N3CCC(C)CC3)cc2)n2ncnc2n1	none
Cc1ccc(O)c(CC(C)C)n1	Autofluor 339 2.04
Cc1cccc(-n2c(SCC(=O)NCc3ccco3)nnc2-c2ccco2)c1	none
Cc1cc(C)c(C#N)c(SCC(=O)OC2CCCCC2)n1	none
CCN(CC)C(=O)c1cncc(C(=O)N(CC)CC)c1-c1ccccc1	none
COc1ccc(Cl)cc1NC(=O)Cn1c(=O)n2nc(C)nc2c2ccccc21	none
Cc1nn(-c2ccccn2)c2c1C(c1ccsc1)C1=C(CCCC1=O)N2 (stereo not drawn)	Autofluor 339 4.9 (not shown: DPM-DC inhibit)
O=C(CN1CCCC1)N1CCCc2c1c(=O)oc1ccc(OCc3ccccc3)cc21	DPM-DC inhibit active, Autofluor 339 3
Cc1ccc2nc(C(O)C(O)c3nc4ccc(C)cc4[nH]3)[nH]c2c1 (stereo not drawn)	none
Cc1occc1-c1nnc(SCC(=O)Nc2nccs2)n1CCc1ccccc1	Autofluor 339 2.1
COc1cc2cc(CN(C(=O)Nc3ccccc3)C3CCCC3)c(=O)[nH]c2cc1OC	Autofluor 339 3.2 (not shown: DPM-DC inhibit)
O=C(CN1CCN(Cc2ccc(Cl)cc2)C1=O)NCCN1CCCC1	none
COc1ccc(C(=O)N2CCN(c3nc4ccccc4o3)CC2)cc1OC	none
Cc1ccc2nc(-c3cccc(-c4nc5ccc(C)cc5o4)n3)oc2c1	Autofluor 339 2.1
COC(=O)CCSCc1cn2cc(Cl)ccc2n1	none
O=c1c2ccccc2nc2c3ccccc3ncn12	Autofluor 339 2.3 (not shown: DPM-DC inhibit)
CNC(=O)c1sc2nc(-c3ccc(OC)cc3)cn2c1C	none
COC(=O)C(CC(C)C)Oc1ccc2c(C)cc(=O)oc2c1 (stereo not drawn)	none
Clc1cc(Br)ccc1OCCOCCN1CCOCC1	Spn MK inh 44.0
CCC1(C)Cc2nc3sc(C(=O)O)c(N)c3cc2CO1 (stereo not drawn)	none
O=C(CC1SC(=Nc2ccccc2)N(CCCCO)C1=O)NCc1ccccc1 (stereo not drawn)	none
Cc1c(Br)c(=O)[nH]c(=O)n1COCc1ccccc1	none
COc1cc(CNc2ccc3[nH]c(=O)[nH]c3c2)cc(Cl)c1OCC(=O)NC(C)(C)C	Autofluor 339 3
COc1ccc2oc(-c3ccccc3)c(C(N)=O)c2c1	Autofluor 339 2.1 (not shown: DPM-DC inhibit)
Nc1ccc2oc(-c3cccc(Br)c3)nc2c1	Autofluor 339 2 (not shown: DPM-DC inhibit)
CCC(C)(C)n1nnnc1C(c1ccc(Cl)cc1)N1CCN(C)CC1 (stereo not drawn)	none
CCOc1ccc(OCc2cccc(C(=O)O)c2)cc1	none
Clc1ccc(SCCn2ccnc2)cc1	Spn MK inh 41.0
CCOCCCNC(=O)C1CCN(S(=O)(=O)CC)CC1	Spn PMK inh 25.0
COCCn1c(-c2ccco2)nc2nc3ccccc3nc21	Autofluor 339 3 (not shown: DPM-DC inhibit)
CCOC(=O)c1cn(CC(=O)Nc2ccc(CC)cc2)nn1	none
Cc1cc(OCC(=O)C(C)(C)C)c2c(C)c(C)c(=O)oc2c1	Autofluor 339 2.1 (not shown: DPM-DC inhibit)
Cc1[nH]nc2c1C(c1ccccc1)C1=C(CC(C)(C)CC1=O)N2 (stereo not drawn)	Autofluor 339 4.4 (not shown: DPM-DC inhibit)
COC(=O)C1C2C=CC3(CN(c4cccc(C)c4)C(=O)C13)O2 (stereo not drawn)	none
CCOC(=O)C1(C(=O)OCC)C(c2ccccc2)CC(O)N1C(C)=O (stereo not drawn)	none
CC1CN(S(=O)(=O)c2cccc(-c3cn4cccnc4n3)c2)CC(C)O1 (stereo not drawn)	Autofluor 339 3.8 (not shown: DPM-DC inhibit)
CCc1cc(=O)oc2cc3oc(C)c(C)c3cc12	none
N#Cc1nc(Cc2cccc3ccccc23)oc1NCCN1CCCCC1	none
Cc1ccc(C2C3=C(CC(C)(C)CC3=O)N(CCN3CCOCC3)C3=C2C(=O)CC(C)(C)C3)cc1	DPM-DC inhibit active, Autofluor 339 3.79
CCOCCCNC(=O)C1CCN(S(=O)(=O)N(CC(C)C)CC(C)C)CC1	Spn PMK inh 26.0
O=C(COc1ccc2oc(-c3ccccc3)cc(=O)c2c1)NCc1ccco1	Autofluor 339 3.9 (not shown: DPM-DC inhibit)
Cc1ccccc1-c1nc2cc(N)ccc2o1	DPM-DC inhibit active, Autofluor 339 3.1
CCCC(=O)Nc1ccc(-c2nc3cc(C)ccc3o2)cc1	Autofluor 339 2.34 (not shown: DPM-DC inhibit)
C=CCn1c(C)cc(C(=O)COc2ncnc3sccc23)c1C	none
Nc1c(C(=O)Nc2ccc(Cl)cc2)oc2ccccc12	Autofluor 339 2.1 (not shown: DPM-DC inhibit)
N#Cc1nc(-c2cccs2)oc1NCCN1CCOCC1	Autofluor 339 2.4 (not shown: DPM-DC inhibit)
CCC(NC(=O)OC(C)(C)C)C(=O)Oc1ccc2c3c(c(=O)oc2c1)CCC3 (stereo not drawn)	Autofluor 339 3.6 (not shown: DPM-DC inhibit)
COc1cccc(-n2c(C)nc3c(cnn3-c3ccc(Cl)cc3)c2=O)c1	none

High-throughput results from PubChem BioAssay.
